High-throughput results as filed in PubChem BioAssay.
HT1080NT lethal: qHTS for induction of synthetic lethality in tumor cells producing 2HG: qHTS for the HT-1080-NT fibrosarcoma cell line | HT-1080-NT fibrosarcoma viability, CellTiter-Glo ATP luminescence, 48 h | Potency, µM (titrated, usually from 46.1 µM), inactives show top-dose activity, negative = less viability, most hits filed as cytotoxic | 1.6% of 360,000 active;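 note: NT is the 2HG producing partner of a matched IDH1 knockdown line; 0% = DMSO-treated cells and -100% = media-only wells without cells; nearly all actives have a fitted effect of over 55% in size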
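A 48-hour cytotoxicity screen used HT-1080-NT cells plated 2 hours before compound delivery. ATP-based CellTiter-Glo luminescence measured viability, normalized to DMSO and no-cell controls.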
DT40 TDP1 no CPT: qHTS for Inhibitors of human tyrosyl-DNA phosphodiesterase 1 (TDP1): qHTS in cells in absence of CPT. DT40 Tdp1-/- hTDP1 cells, no CPT, ATP luminescence, 48 h. Potency, µM (top dose mostly 46.2 µM), for inactives: top-dose activity change, negative = growth inhibition, most hits filed as inhibitors. 15% of 420,000 active. AID 686978, 2013; note: nearly all actives have a fitted effect of over 55% in size
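Camptothecin absent (DMSO only). Human TDP1-complemented DT40 knockout cells, 400 cells/well, 37 °C for minimum 48 hr; ATP measured via CellTiter-Glo, 30 min dark incubation, luminescence.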
DT40 TDP1 CPT: qHTS for Inhibitors of human tyrosyl-DNA phosphodiesterase 1 (TDP1): qHTS in cells in presence of CPT. chicken DT40 Tdp1-/-;hTDP1 cells + 20 nM CPT, ATP luminescence, 48 h. Potency, µM (top dose mostly 46.2 µM), without a hit: at the highest dose activity change, negative = growth inhibition, hits mostly inhibitors. 12% of 420,000 active; note: nearly all actives have a fitted effect of over 55% in size
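Cell growth measured by CellTiter-Glo luminescence after a minimum 48 h, 37 C compound exposure with 20 nM CPT in Tdp1-knockout DT40 cells stably expressing hTDP1, seeded 400/well; qHTS titration format.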
HT1080 IDH1KD tx: qHTS for induction of synthetic lethality in tumor cells producing 2HG: qHTS for the HT-1080-IDH1KD cell line; HT-1080 IDH1 knockdown viability, ATP luminescence, 48 h; Potency, µM (top dose mostly 46.1 µM), for the others: at the highest dose activity, negative = toxicity, usual class: cytotoxic; 2% of 360,000 active; AID 686971, 2013;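 note: 0% = DMSO wells and -100% = cell-free medium wells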
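Assay cells: HT-1080 with IDH1 knockdown, 750 per well, RPMI/5% FBS. Exposure: 48 h at 37 °C following 2 h pre-incubation. Read: CellTiter-Glo luminescence; fitted concentration-response, curve class assigned.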
KB-3-1 cytotox: qHTS assay for MDR1-selective chemotherapeutics: Primary screen using the parental adenocarcinoma cell KB-3-1. 1.4% of 400,000 active. Potency, µM (titrated, usually from 46.1 µM), most hits filed as cytotoxic. KB-3-1 viability, CellTiter-Glo ATP luminescence, 72 h; note: nearly all actives have a fitted effect of over 60% in size
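Viability of parental KB-3-1 cells, measured by CellTiter-Glo luminescence, followed a 72 h incubation at 37 °C with pinned compounds in phenol-red-free DMEM containing 10% FBS.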
KB-V1 cytotox: qHTS assay for MDR1-selective chemotherapeutics: Primary screen using the drug-selected MDR subline cells KB-V1 | Potency, µM (titrated, usually from 46.1 µM), hits mostly cytotoxic | KB-V1 MDR cells viability, CellTiter-Glo, 72 h | AID 1347076, 2019 | 3.4% of 400,000 active; note: nearly all actives have a fitted effect of over 60% in size
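Drug-selected KB-V1 cells, grown in DMEM lacking phenol red with 10% FBS, receive compound titrations; after three days at 37 degrees C, surviving cell ATP is quantified by CellTiter-Glo luminescence and responses normalized and curve-fitted.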
Starred values were filed as active, the others as inactive; i = inactive; ? = inconclusive; · = not tested or not shown; ! = a repeat was not active; [ ] = dose if it differs, or a comment. The list is not random: actives were taken first. Their share in the collection is about 19%. Calls come from the whole dose curve; as a rule, active = well fitted curve in the direction sought with a large enough effect; inconclusive = small, poorly fitted or top-dose-only effect, or another doubt; inactive = no such curve, though single readings can be large; an effect the other way counts as inactive or inconclusive. Unless noted, % is set by controls: 0 for no effect and ±100 for the full control effect; potency is the fitted concentration of half-maximal effect.

SMILES | HT1080NT lethal | DT40 TDP1 no CPT | DT40 TDP1 CPT | HT1080 IDH1KD tx | KB-3-1 cytotox | KB-V1 cytotox
c1ccc(CN2CCC3CC2c2ccc(N4CCOCC4)cc23)cc1 (stereo unspecified) | -2% | -30% | -10% | -3% | i | i
Cc1cn(C)c(CC(=O)N2CCN(c3cccc(C(F)(F)F)c3)CC2)c1C(=O)O | · | ? | 13µM* | · | i | i
O=C(NC1CCCCC1)C(c1ccc(F)cc1)N(CCN1CCOCC1)C(=O)c1ccc(-c2ccccc2)[nH]1 (stereo unspecified) | 23% | -28% | 1% | 7% | i | i
CCCCc1nnc(NC(=O)CCN2C(=O)C3CC=CCC3C2=O)s1 (stereo unspecified) | 1%[9.24 µM] | 2% | -7% | -1% | i | i
CCOc1ccc(/C=C/c2nc(C#N)c(NCCc3ccccc3)o2)cc1 | · | 1.2µM* | 1.3µM* | · | · | ·
O=C(Nc1ccc(F)cc1)C(c1cccc(F)c1)N1CCN(c2cccc(C(F)(F)F)n2)CC1 (stereo unspecified) | ? | ? | ? | ? | i | ?
O=C1NC(=O)C2(CCCc3ccccc32)N1 (stereo unspecified) | 0% | -11% | -6% | 3% | i | i
COc1ccc(CN2CCCN(S(=O)(=O)c3ccc(Br)cc3)CC2)cc1 | -12% | 18µM* | ? | -11% | i | i
CCOc1cc(/C=N/NC(=O)c2cc(-c3cccc(OC)c3)nc3ccccc23)ccc1O | -24% | 1.3µM* | 8.2µM* | ? | ? | ?
O=C(Nc1cccc(Cl)c1)c1csc([C@@H]2O[C@H](CO)[C@H](O)[C@H](O)[C@H]2O)n1 | -1% | 5% | 0% | 10% | i | i
O=C(CCn1c(=O)c2cccn2c2cccnc21)Nc1ccccc1Br | · | ? | -5% | · | · | ·
CNC(=O)c1ccc(NC(=O)C2CCN(c3ncnc4sc(C)c(C)c34)CC2)cc1 | 7% | ? | ? | 7% | · | ·
O=[N+]([O-])c1ccc2nnn(O)c2c1 | 19% | ? | -1% | 1% | i | i
CC(=O)NCc1ccc(C(=O)CCl)s1 | ? | 1.2µM* | 0.52µM* | ? | ? | i
CC1(C(=O)NS(=O)(=O)c2ccccc2Cl)CCN1C(=O)CC1CC1 (stereo unspecified) | 19% | -13% | -2% | 16% | i | i
CCOC(=O)c1sc(N2C(=O)c3oc4ccc(C)cc4c(=O)c3C2c2ccccc2F)nc1C (stereo unspecified) | · | -7% | 18% | · | i | ?
CC(C)[C@H](NC(=O)c1cccc(S(=O)(=O)N2CCOCC2)c1)C(=O)Nc1nc2ccccc2s1 | 2% | ? | ? | -2% | ? | ?
C/C=C(\CS(=O)(=O)c1ccccc1)S(=O)(=O)c1ccccc1 | -24% | 29µM* | ? | ? | ? | i
Cc1ccc(C(c2nnnn2Cc2ccccc2)N2CCN(Cc3ccncc3)CC2)cc1 (stereo unspecified) | · | ? | ? | · | i | i
COC(=O)Nc1nc2ccc(C(=O)c3ccccc3)cc2[nH]1 | · | 0.25µM* | 0.36µM* | · | · | ·
CCc1ccc(NC(=O)c2ccc(F)c(S(=O)(=O)NC3CCCCCC3)c2)cc1 | · | 21µM* | ? | · | · | ·
COc1cc2ncnc(NCc3cccc(Cl)c3)c2cc1OC | -21% | 15µM* | 15µM* | -17% | i | i
CCCCCCCNC(=O)C1(CC2CC(c3ccc(Cl)cc3)=NO2)CCN(C(=O)c2ccccc2)CC1 (stereo unspecified) | 4% | ? | ? | 15% | i | i
Nc1ncnc2c1ncn2[C@@H]1O[C@H](COS(=O)(=O)O)[C@@H](O)[C@H]1O | 0% | 18µM* | ? | 6% | i | ?
CC(C)CCn1c(=O)c2ccccc2n2c(CCl)nnc12 | 18µM* | 23µM* | ? | ? | ? | i
SMILES | HT1080NT lethal | DT40 TDP1 no CPT | DT40 TDP1 CPT | HT1080 IDH1KD tx | KB-3-1 cytotox | KB-V1 cytotox
CCOC(=O)c1ccc(N2C(=O)c3n[nH]c(-c4ccco4)c3C2c2cccc(O)c2)cc1 (stereo unspecified) | · | 21µM* | 21µM* | · | i | i
CC(=O)Nc1ccc(S(=O)(=O)N2CCCC(C(=O)N3CCN(c4ccccc4)CC3)C2)cc1 (stereo unspecified) | -5% | 21µM* | 23µM* | -1% | i | i
COc1ncc2nc(-c3cc(F)cc(F)c3)c(=O)n(Cc3cccs3)c2n1 | · | 10% | 15% | · | · | ·
CN(C)c1oc(/C=C/c2ccc(F)cc2)nc1C#N | · | -18% | -22% | · | · | ·
CCN(C(=O)c1cn(CC(C)C)c(=O)c2cc(OC)c(OC)cc12)c1cc(OC)ccc1OC | · | 15µM* | 13µM* | · | i | i
CCCCN(C)CCNC(=O)c1cc(-c2ccc(Cl)s2)nc2ccccc12 | · | 23µM* | 23µM* | · | i | i
Cc1ccc2nc(-c3ccc(-c4ccccn4)s3)cn2c1 | -7% | ? | -27% | -4% | i | i
Cc1ccc2[nH]c(C(=O)N/N=C/c3ccccc3O)c(C)c2c1 | ? | 4.6µM* | 4.6µM* | 2.6µM* | ? | i
O=S1(=O)c2ccc(Br)cc2N2CCC[C@@H]2CN1Cc1ccc(Cl)cc1 | 6% | ? | ? | 5% | i | ?
CC(=O)N(Cc1ccc(Br)cc1)c1cccc(C)c1C | ? | ? | -2% | ? | i | i
Cc1ccc(N2C(=O)CS(=O)C(c3ccccc3)C2=O)cc1C (stereo unspecified) | -9% | 15µM* | ? | -11% | i | i
CCCCN(C)C(=O)Cn1cnc2sc(C)c(S(=O)(=O)N3CCN(c4ccccc4OC)CC3)c2c1=O | 18% | 23µM* | 23µM* | 16% | i | i
CC1(c2cc([N+](=O)[O-])cc([N+](=O)[O-])c2)CC(C)(C)N(C(=O)c2ccccc2)c2ccccc21 (stereo unspecified) | 12% | 16µM* | 23µM* | 0% | i | i
O=[N+]([O-])c1cc(-c2nc(-c3ccccc3)no2)ccc1NCC1CCCO1 (stereo unspecified) | · | ? | ? | · | i | ?
c1ccc(Cn2c(CNc3nc4ccccc4n3CCN3CCOCC3)nc3ccccc32)cc1 | ? | ? | ? | ? | i | 8.2µM*
COc1ccc(-n2ncc(C(=O)N3CCN(C4CCCCC4)CC3)c2C2CCN(C(=O)OC(C)(C)C)CC2)cc1 | · | 21µM* | ? | · | i | i
COc1ccc(Cc2nc3ccccc3n2CC(=O)N/N=C/c2ccc(O)cc2)cc1OC | 2% | 14% | -3% | 9% | i | i
C[N+]1(CC(=O)c2ccc(I)cc2)CCOCC1 | · | -4% | -19% | · | i | i
